Screens deposited in PubChem by National Center for Advancing Translational Sciences (NCATS).
Compounds with a hit are over-represented: about 4.6% of the library has one in this group of screens.
Vaccinia mCherry – vaccinia inhibition (mCherry reporter); Vaccinia virus mCherry reporter infection, fluorescence; Potency, µM (doses to about 36.5 µM), hits mostly inhibitors; hit rate 0.63% among 310,000; AID 720579; calls by dose curve; tested in A549 cells; also: nearly all actives have a fitted effect of over 35% in size
HCV inhibitor – inhibitors of hepatitis C virus infection. Huh7.5.1 HCVcc-Cre infection, luciferase reporter, 44 h. Potency, µM (series often up to 41.8 µM), usual class: inhibitors. hit rate 3.4% among 340,000. AID 651820; active = well fitted inhibition curve with a large enough effect; inconclusive = small, poorly fitted or top-dose-only effect, or another doubt; inactive = no such curve, though single readings can be large or run the other way
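Luciferase read-out (15 sec integration) after a 15 min room-temperature substrate step quantifies HCVcc-Cre infection. Cells, 1,000 per well, had compound added 4 h post-plating, then virus at ~0.5 moi, and were cultured 44 h.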
Marburg entry inh – inhibitors of Marburg virus binding or cell entry; AID 540276; Potency, µM (highest dose often 37.8 µM), actives largely listed as inhibitors; Marburg virus pseudotyped entry inhibition, cell reporter; hit rate 1.8% among 300,000; calls by dose curve; tested in HEK293 cells
Vaccinia Venus – inhibitors of vaccinia virus (Venus reporter); Vaccinia virus Venus reporter expression, fluorescence; Potency, µM (titrated, usually from 36.5 µM), most hits filed as inhibitors; hit rate 0.46% among 330,000; AID 720580; calls by dose curve; tested in A549 cells; also: nearly all actives have a fitted effect of over 30% in size
Lassa entry inh – Lassa virus entry inhibition. hit rate 1.2% among 300,000. Potency, µM (top dose mostly 37.9 µM), usual class: inhibitors. Lassa virus pseudotype entry inhibition, cell reporter; calls by dose curve; tested in HEK293 cells; also: nearly all actives have a fitted effect of over 50% in size
Numbers stand for hits; . = inactive; ? = inconclusive; / = no result shown; ! = a repeat was not active; [ ] = another dose, or the depositor's remark.

SMILES | Vaccinia mCherry | HCV inhibitor | Marburg entry inh | Vaccinia Venus | Lassa entry inh
O=[N+]([O-])c1ccc2c(c1)C=C/C2=C\c1ccc(C=S)cc1 | . | / | / | . | /
CC(C)CC(NC(=O)C1CCCCC1)C(=O)Nc1cccc(C(F)(F)F)c1 (stereo not drawn) | . | / | . | . | .
COc1ccc(NC(C)C(=O)Nc2cccc(S(=O)(=O)N3CCOCC3)c2)cc1OC (stereo not drawn) | / | 13µM | / | / | /
COc1ccc(N(CC(=O)Nc2ccccc2OC)S(=O)(=O)c2ccc(NC(C)=O)cc2)cc1 | . | ? | ? | ? | 3.2µM
O=C(C1CCN(CC2CC=CCC2)CC1)N(CCc1ccccc1)Cc1ccccc1 (stereo not drawn) | . | . | ? | . | ?
O=S(=O)(c1c(Cl)cc(Br)cc1Cl)N1CCN(C(=S)NC2CC2)CC1 | . | 25µM | ? | . | ?
COC(=O)C1CCN(Cc2ccc3c(c2)CN(C(=O)c2cc(C)nc(C)n2)CCO3)CC1 | . | / | / | . | /
COc1ccc(C(Nc2ccccn2)c2ccc3ccc(C)nc3c2O)cc1C (stereo not drawn) | . | / | ? | . | ?
O=C(NCCN1CCN(c2ccccc2)CC1)Nc1cccc(Br)c1 | . | 14µM | . | . | .
Cc1ccc(CN2CCN(CC(=O)NCCCN3CCN(c4ccc(F)cc4)CC3)C2=O)cc1 | / | 8.9µM | . | / | .
COc1cccc(CNC(=O)Cn2c(C)c3cnn(-c4ccccc4)c(=O)c3c2C)c1 | . | / | . | . | .
O=C(Cn1c(=O)c(C(F)(F)F)nc2ccccc21)Nc1ccc(Br)cc1F | . | / | / | . | .
CCC1CN(CCNC(=O)c2cc(C)nn2CC)Cc2cc(OC)ccc2O1 (stereo not drawn) | . | / | / | . | /
Cc1nc2cc(NC(=O)Nc3nccs3)ccc2n1C | . | . | ? | . | 13µM
CC1CN(S(=O)(=O)c2ccc(C(=O)Nc3nnc(-c4ccccn4)o3)cc2)CC(C)O1 (stereo not drawn) | . | . | . | . | .
CCN(CC)S(=O)(=O)c1ccc(NC(=O)Nc2cccc(C(F)(F)F)c2)cc1 | / | 11µM | ? | / | ?
COc1ccc2cc(CNC3CCS(=O)(=O)C3)c(-c3ccc(OC)c(OC)c3)nc2c1 (stereo not drawn) | . | / | / | . | /
Cc1ccc(NC(=O)c2ccc3c(c2)OCCO3)cc1 | / | . | 13µM | . | 4.5µM
CCN(CC)CCCNC(=O)c1ccc2c(c1)sc1nc(-c3ccc(C)cc3)cn12 | ? | / | / | ? | .
CCOc1ccccc1NC(=O)NCc1ccccc1F | / | 11µM | / | / | /
Cc1cc(C)n(-c2ccc(C(=O)Nc3cccc([N+](=O)[O-])c3)cc2)n1 | . | 11µM | ? | . | .
Cc1cccc2sc(N(CCCN(C)C)C(=O)CCc3ccccc3)nc12 | ? | 10µM | ? | ? | ?
COc1ccc(OC)c(CN2CCC3(CCC(CNC(=O)c4ccco4)O3)CC2)c1 (stereo not drawn) | . | / | / | . | /
COc1cc(/C=C2\SC(=S)N(CCC(=O)NC3CCCC3)C2=O)cc(OC)c1OC | . | ? | . | . | /
Cc1sc(N/N=C/c2cccnc2)nc1-c1ccccc1 | / | ? | ? | / | 2.9µM
SMILES | Vaccinia mCherry | HCV inhibitor | Marburg entry inh | Vaccinia Venus | Lassa entry inh
CC[C@@H]1CCCCN1c1nc(-c2ccncc2)nc2ccccc12 | / | / | 9.2µM | / | /
Nc1ccc(C2(c3ccc(N)cc3)c3ccccc3-c3ccccc32)cc1 | ? | 8.9µM | ? | ? | .
COc1ccc(CN(C(=O)c2nsc(Cl)c2Cl)C(C(=O)NC2CCCCC2)c2ccc(OC)cc2)cc1 (stereo not drawn) | . | ? | 15µM | . | ?
CC(=O)C1=C(C)NC(SCC(=O)c2ccc(Cl)cc2)=C(C#N)C1c1ccco1 (stereo not drawn) | . | ? | ? | . | .
CCNC(=O)CN(c1ccc(Cl)cc1)S(=O)(=O)c1ccccc1 | / | . | 1.2µM | / | ?
FC(F)(F)c1cc(CCN2CCNC[C@@H]2Cc2ccccc2)cc(C(F)(F)F)c1 | 13µM | . | / | 11µM | /
COC(=O)[C@@H]1C[C@@]2(O)[C@H](O)[C@H](O)[C@H](O)C[C@H]2N1Cc1cc(OC)cc(OC)c1 | . | .[8.37 µM] | / | . | /
CCN(CC)S(=O)(=O)c1cccc(C(=O)N/N=C/c2cccc(O)c2O)c1 | 10µM | ? | ? | ? | 13µM
CCN1C(=O)C[C@H](N2CCN(c3ccc(OC)cc3)CC2)C1=O | / | / | . | / | /
Cc1c(-c2ccc(Br)cc2)nc2ccccn12 | . | . | ? | . | ?
O=C(Nc1nc2ccccc2n1CCN1CCOCC1)c1cn(-c2ccccc2)nc1-c1ccccc1 | 28.2µM | 10µM | ? | ? | ?
Cc1cccc(OCC(=O)Nc2ccc3c(c2)nc(CCN2CCN(c4ccccn4)CC2)n3C)c1 | / | 6.31µM | / | / | /
CCCN(CCC)C(=O)Cn1ccc(=N)c2c1CCCC2 | / | / | . | / | /
COc1ccc(-c2nc3ccc(N4CCCC4)cc3c(=O)[nH]2)cc1OC | ? | 10µM | . | . | ?
CC(=O)N[C@@H](C)C(=O)NCC1Cc2cccc(-c3ccccc3C(F)(F)F)c2O1 (stereo partly drawn) | . | / | / | . | /
O=C(N/N=C1\C[C@@H](O)[C@@H](O)[C@@H]2[C@@H]3C(=O)N(C[C@@H]4CCCO4)C(=O)[C@@H]3CC[C@@H]12)OCc1ccccc1 | / | / | . | / | /
COc1cccc([C@@H]2Oc3ccc(Br)cc3C(=O)[C@H]2OC(=O)N[C@H]2CCCc3ccccc32)c1 | / | / | . | / | /
COc1ccccc1CNC(=O)c1ccc2nc(-c3ccccc3)c(-c3ccccc3)nc2c1 | . | / | / | . | .
Cc1cccc(N2CN=c3s/c(=C/c4ccncc4)c(=O)n3C2)c1 | / | / | . | / | /
CCc1ccccc1OCC(=O)Nc1cc(S(=O)(=O)N2CCOCC2)ccc1N1CCCCC1 | ? | 11.2µM | ? | . | ?
CCOc1ccc(Nc2cc3n(c(=O)n2)CCc2cc(OC)c(OC)cc2-3)cc1 | . | . | . | . | 11.2µM
CC(C)c1nnc(NC(=O)CCS(=O)(=O)c2nc(-c3cccs3)cc(C(F)(F)F)n2)s1 | / | . | 13µM | / | ?
COCC(=O)Nc1cc(C(=O)NC2C3CC4CC2CC(O)(C4)C3)cc2nc(-c3ccccc3)n(C)c12 (stereo not drawn) | . | / | / | . | /
Cc1cccc2c(=O)cc(CSc3ccccc3NC(=O)c3cccc(F)c3)[nH]c12 | . | / | / | . | .
CC(=O)c1ccc(N/N=C(/C(N)=O)C2=NC(C)(C)Cc3ccccc32)cc1 | ? | ? | 3.3µM | ? | 2.9µM
SMILES | Vaccinia mCherry | HCV inhibitor | Marburg entry inh | Vaccinia Venus | Lassa entry inh
CC(=O)Nc1nc(-c2ccc([N+](=O)[O-])cc2)cs1 | / | . | . | / | .
CN(Cc1ccccc1)C(=O)CN1C(=O)CSc2ccc(S(=O)(=O)N3CCOCC3)cc21 | . | / | / | . | .
C=C1C(=O)C2=CC1CCC(=O)C1(C)CCC(OC(C)=O)C(C)(C)C1CC2O (stereo not drawn) | 2.5µM | 11µM | ? | 4µM | 13µM
O=[N+]([O-])c1ccc(-c2ccc(/C=N/Nc3nc(NCc4ccccc4)nc(N4CCOCC4)n3)o2)cc1 | . | ? | 10µM | . | .
CCCCC[C@@H]1C=C(C(=O)O)[C@H](c2ccc(CC)cc2)N1S(=O)(=O)c1ccc(C)cc1 | . | .[8.37 µM] | / | . | /
CC(C)N(C(=O)CCl)c1ccccc1 | . | 10µM | / | ? | /
CN(C)c1ccc(N=Nc2ccccc2C(=O)OCC(=O)NCC2CCCCC2)cc1 | . | . | ? | . | .
CC(=O)[C@@]1(O)CC[C@H]2[C@@H]3CCC4=CC(=O)CC[C@]4(C)[C@H]3CC[C@@]21C | . | .[8.37 µM] | . | . | 21µM!
Cc1cc(C)n(-c2ccc(C(=O)Nc3ccc(C)c(S(=O)(=O)N(C)C)c3)cc2)n1 | ? | 10µM | ? | ? | ?
CC#CCN1c2ccccc2[C@]23CCC(=O)N(CCCOC(C)C)C2=NC(C(=O)OC)=C(C(=O)OC)[C@H]13 | / | / | . | / | /
CC1=Nc2ccccc2/C1=C/c1sc(=N)n(-c2nccs2)c1O | .[1.46 µM] | . | 10µM | ? | 10µM
Cc1nc(C(C)NC2CCN(c3cccc(NC(=O)c4ccncc4)c3)CC2)cs1 (stereo not drawn) | . | / | / | . | /
